High-throughput results from PubChem.
Shown are actives, neighbours in structure and some others; about 2.9% of the full set was active somewhere.
PLC-beta3 inh: PLC-beta3 (human) inhibition, primary screen. Purified PLC-beta3, fluorogenic substrate, fluorescence. Q01970. inhibition, % at 12.2 µM. hit rate 0.18% among 370,000; in the data active = inhibition above about 11%;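 note: 0% = median of compound wells on plate and 100% = full blocker control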
ADAM17 inh: ADAM17 inhibition, QFRET primary screen. inhibition, % at 6.95 µM. P78536. hit rate 0.83% among 370,000. recombinant ADAM17, EDANS/DABCYL FRET peptide cleavage. AID 720648;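 active = inhibition above the mean of compounds lying between control limits plus 3 SD, set per campaign, cut at about 8.5% in these data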;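 note: 0% = DMSO-only wells as the low control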
ADAM10 inh: inhibitors of human ADAM10; recombinant ADAM10, EDANS/DABCYL FRET peptide cleavage, 3 h; inhibition, % at 7 µM; O14672; hit rate 0.62% among 370,000;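 active = inhibition above a per-campaign cutoff equal to the mean of compounds falling between control-based bounds plus 3 SD, cut at about 20% in these data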;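 note: 0% = DMSO wells while the 100% control is not disclosed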
Target sequence (O14672 214-748 limits assumed): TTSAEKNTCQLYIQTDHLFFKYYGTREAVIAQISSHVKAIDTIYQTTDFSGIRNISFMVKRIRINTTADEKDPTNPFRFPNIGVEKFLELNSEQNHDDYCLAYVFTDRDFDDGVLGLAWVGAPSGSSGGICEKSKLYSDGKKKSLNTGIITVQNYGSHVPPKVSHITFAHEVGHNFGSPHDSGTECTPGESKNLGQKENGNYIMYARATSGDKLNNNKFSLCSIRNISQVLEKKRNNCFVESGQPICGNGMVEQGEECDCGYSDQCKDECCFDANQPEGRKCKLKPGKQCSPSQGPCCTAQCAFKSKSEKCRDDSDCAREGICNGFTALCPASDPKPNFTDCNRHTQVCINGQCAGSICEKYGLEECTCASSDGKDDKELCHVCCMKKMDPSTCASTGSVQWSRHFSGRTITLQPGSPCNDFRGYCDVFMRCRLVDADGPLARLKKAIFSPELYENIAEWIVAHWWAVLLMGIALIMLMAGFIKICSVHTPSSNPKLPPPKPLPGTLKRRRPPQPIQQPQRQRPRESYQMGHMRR
PLC-gamma1 inh: PLC-gamma1 (human) inhibition, primary screen | P19174 | purified PLC-gamma1, fluorogenic substrate, fluorescence | inhibition, % at 12.2 µM | hit rate 0.84% among 370,000 | AID 720700; in the data active = inhibition above about 9.5%
KLK7 zymogen act: activators of human kallikrein-7 zymogen. hit rate 0.9% among 370,000. purified proKLK7, EDANS-DABCYL substrate fluorescence; 100% is mature enzyme control, 0% vehicle. P49862. activation, % at 7 µM;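 active = activation above the mean of all tested compounds plus 3 SD, computed per campaign excluding outliers beyond control limits, cut at about 13% in these data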
ADAM10 ctr: counter-screen for ADAM17 exosite inhibitors: inhibitors of human ADAM10. shares compounds with ADAM17 inh. recombinant ADAM10, EDANS/DABCYL FRET peptide cleavage, 3 h. inhibition, % at 6.95 µM. hit rate 47% among 2,900. AID 743256;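 active = mean inhibition over the triplicate runs exceeds the activity threshold set in the earlier primary screen, cut at about 20% in these data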;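 note: 0% = DMSO wells and 100% = marimastat wells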
ADAM17 confirm: confirmation of inhibitors of human ADAM17; shares compounds with ADAM17 inh; recombinant ADAM17, EDANS/DABCYL QFRET peptide cleavage; inhibition, % at 6.95 µM; hit rate 65% among 2,900; AID 743257;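 active = mean inhibition across replicates above the hit cutoff set in the primary screen, cut at about 8.5% in these data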;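 note: 0% = DMSO wells and 100% = marimastat wells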
* marks the source's active call; other numbers are inactive results; i = inactive; . = no result shown.

SMILES | PLC-beta3 inh | ADAM17 inh | ADAM10 inh | PLC-gamma1 inh | KLK7 zymogen act | ADAM10 ctr | ADAM17 confirm
COc1cccc(C(C)(O)c2nc(-c3csc4ccccc34)cs2)c1 (stereo not drawn) | 5.6 | 9.5* | 12.3 | 2.8 | -0.1 | 33.0* | 16.1*
C[C@@H]1CCCCO[C@H](CN(C)C(=O)Nc2ccc(C(F)(F)F)cc2)[C@@H](C)CN([C@H](C)CO)C(=O)c2cc(NC(=O)Nc3ccc4c(c3)OCO4)ccc2O1 | 0.4 | 3.1 | 5.7 | 2.6 | -0.8 | . | .
Cc1cccc(C(=O)Nc2cccc(OC(=O)c3cccc(C)c3)c2)c1 | -0.9 | 10.1* | 11.3 | -1.2 | 2.7 | 29.8* | 17.3*
Cc1noc(C)c1C(=O)OCC(=O)Nc1ccccc1Oc1ccccc1 | 1.8 | 8.7* | 11.8 | 0.8 | -0.3 | 5.9 | 11.2*
COc1ccc2ccccc2c1C=Nn1c(-c2n[nH]c3c2CCC3)n[nH]c1=S | -0.1 | 10.4* | 10.9 | 2.8 | -0.7 | 0.1 | 2.8
COCCNC(=O)C1CCCN(Cc2ccc(-c3ccccc3)cc2)CC1 (stereo not drawn) | 1.3 | -1.9 | -3.1 | -1.1 | -0.3 | . | .
COc1ccccc1N=Nc1nc(-c2ccccc2)c(-c2ccccc2)[nH]1 | 6.8 | 12.2* | 17.9 | 3.3 | -0.7 | 15.0 | 10.5*
O=C(NCc1ccccc1Br)c1ccncc1 | -2.4 | 3.0 | -8.4 | -0.3 | -0.8 | . | .
CC1CCCCN1S(=O)(=O)c1ccc(S(=O)(=O)N(Cc2ccccc2)Cc2ccco2)cc1 (stereo not drawn) | 5.2 | 16.0* | 15.3 | 9.3 | 0.1 | 20.1* | 12.0*
CCCCOP(=O)(OCCCC)C(O)c1ccc(Br)cc1 (stereo not drawn) | 6.0 | 10.6* | 11.3 | -20.7 | -0.2 | -6.5 | 0.2
Cc1ccc(S(=O)(=O)NCC2CCC(C(=O)NCc3cccs3)CC2)cc1 (stereo not drawn) | 2.0 | 2.1 | 6.8 | 3.5 | -0.1 | . | .
O=C(c1ccccc1F)N1CCN(S(=O)(=O)c2ccc(S(=O)(=O)N3CCCCC3)cc2)CC1 | 5.7 | 8.8* | 7.2 | 6.0 | 0.0 | -12.6 | -4.3
CCN(CC)c1ccc(NC(=O)/C=C/c2cc(Br)ccc2OC)cc1 | -11.0 | 10.2* | 12.2 | -9.6 | -0.1 | 27.4* | 19.6*
CCOc1ccc(/C=C2/C(=O)N(c3ccc(OC)cc3)C(=S)N2CC(=O)OC)cc1OCC | -3.5 | 3.5 | 7.5 | -3.8 | 0.1 | . | .
Cc1ccc(C)c(N(CC(=O)Nc2ccccc2C(=O)NCc2ccco2)S(=O)(=O)c2ccccc2)c1 | -1.9 | 9.6* | 11.8 | 4.6 | -1.2 | 23.1* | 15.8*
CC(CCN1CCC(C(O)(c2ccccc2)c2ccccc2)CC1)Oc1ccccc1C#N (stereo not drawn) | 3.8 | 2.5 | 1.4 | 3.5 | -0.1 | . | .
CC(C)CC(=O)c1c(O)cc(O)c2c1OC1=C(C(=O)C(C)(C)C(=O)C1(C)C)C2CC(C)C (stereo not drawn) | 2.5 | 9.2* | 9.7 | -3.7 | 0.2 | 13.4 | 7.5
Cc1coc2cc3oc(=O)cc(C)c3cc12 | -200.6 | -69.6 | -209.0 | -189.5 | 6.0 | . | .
CCOC(=O)c1ccc(N2C(=O)c3n[nH]c(C)c3C2c2ccc(OC)cc2OC)cc1 (stereo not drawn) | -1.0 | 8.7* | 17.4 | 2.3 | 0.1 | 16.2 | 10.2*
C[C@@H]1CN([C@H](C)CO)C(=O)c2cc(NC(=O)Cc3ccccc3)ccc2O[C@H]1CN(C)Cc1ccc(Oc2ccccc2)cc1 | 2.3 | 9.2* | 18.6 | 4.7 | 0.6 | 28.3* | 19.5*
CCOC(=O)c1c(NC(=O)Cn2nc(C(F)F)cc2C(F)F)sc(C)c1C | -0.3 | 9.1* | 18.1 | 3.0 | 0.7 | 17.6 | 12.3*
CC1=C2NC(N)=[N+](CC3CC3)C(Cc3ccccc3)[C@@H]2n2c(=O)n(-c3ccccc3)c(=O)n2C1 (stereo partly drawn) | 4.3 | -4.7 | -8.5 | 2.6 | -0.2 | . | .
CC(OC(=O)c1cc(S(=O)(=O)Nc2ccc(F)cc2)ccc1Cl)C(=O)Nc1ccc2c(c1)OCCO2 (stereo not drawn) | -1.8 | 9.8* | 12.3 | -0.1 | 0.0 | 11.7 | 8.5
Cc1nc(N2CCCCC2)c2c(C)c(C(=O)Nc3ccc4c(c3)OCCO4)sc2n1 | -177.3 | 9.6* | 10.9 | -12.9 | -4.0 | 16.2 | 11.5*
O=C(NC(=S)NCCc1ccccc1)c1ccccc1F | -1.0 | 10.3* | 12.9 | 8.0 | 0.8 | 11.9 | 5.7
SMILES | PLC-beta3 inh | ADAM17 inh | ADAM10 inh | PLC-gamma1 inh | KLK7 zymogen act | ADAM10 ctr | ADAM17 confirm
O=C(/C=C/c1ccc(Br)cc1)c1ccc(NC2=NCCCS2)cc1 | -7.6 | 8.8* | 14.0 | 4.2 | -2.7 | 25.7* | 13.0*
Cc1ccc(S(=O)(=O)N2CCN(C(=O)COC(=O)CNC(=O)c3ccccc3)CC2)c(C)c1 | -3.4 | 3.0 | -6.0 | -0.1 | -0.2 | . | .
COc1cc(OC)cc(-c2cn[nH]c2N)c1 | 4.5 | 9.1* | 14.0 | 4.0 | -0.2 | 13.5 | 13.2*
Oc1ccccc1CN1CCCC(N2CCN(c3cccc(C(F)(F)F)c3)CC2)C1 (stereo not drawn) | -1.5 | 9.0* | 11.4 | 1.7 | 0.1 | 23.7* | 19.3*
Cn1c(C(O)c2ccc(Br)cc2)nc(Cl)c1Cl (stereo not drawn) | -12.7 | -2.1 | 7.0 | 3.7 | 0.2 | . | .
CCOC(=O)c1[nH]c2ccc(OC)cc2c1NC(=S)N1CCN(C(=O)OCC)CC1 | -41.3 | -10.1 | -21.9 | -22.5 | 1.4 | . | .
COc1ccc(-c2cc3ccccc3oc2=O)cc1 | i | -212.8 | i | i | 8.1 | . | .
O=C1C2C(C(=O)N1/N=C/c1cc([N+](=O)[O-])ccc1O)C1C=CC2C12CC2 (stereo not drawn) | -1.7 | 0.3 | 5.4 | -0.8 | -0.1 | . | .
CCCCC(=O)NC(c1cccc([N+](=O)[O-])c1)c1ccc2cccnc2c1O (stereo not drawn) | -4.2 | 9.6* | 17.8 | 2.4 | -0.1 | 24.6* | 17.0*
C=CCN(CC#Cc1ccccc1)Cc1ccc(OC)cc1 | -0.5 | -1.8 | -5.0 | -0.5 | -0.3 | . | .
CNS(=O)(=O)c1ccc2nc(NC(=O)/C=C/c3ccco3)sc2c1 | -48.7 | -8.5 | -29.6 | -29.1 | 6.9 | . | .
O=C(NC1CC1c1ccccc1)N1CCC(c2nc3ccc(Cl)cc3[nH]2)CC1 (stereo not drawn) | -1.9 | -0.7 | -17.5 | 1.1 | -0.4 | . | .
Cc1ccccc1OCc1nc(-c2ccc(NC(=O)c3cccs3)cc2)no1 | -1.1 | 11.9* | 5.0 | -3.8 | -0.1 | -63.3 | -12.3
CCOC(=O)CN1C(=O)c2ccccc2C1=O | 2.5 | -6.0 | 3.3 | -0.5 | 0.4 | . | .
